{
  "source": "ChEMBL document CHEMBL3988442",
  "about": "“University of Dundee, Small-Polar-MMV Screening Library” (2021)",
  "key": {"[1]": {"target": "T1, Aspartate--tRNA(Asp/Asn) ligase (Mycobacterium tuberculosis (strain ATCC 25618 / H37Rv)) (UniProt P9WFW3)", "T1 sequence (whole entry)": "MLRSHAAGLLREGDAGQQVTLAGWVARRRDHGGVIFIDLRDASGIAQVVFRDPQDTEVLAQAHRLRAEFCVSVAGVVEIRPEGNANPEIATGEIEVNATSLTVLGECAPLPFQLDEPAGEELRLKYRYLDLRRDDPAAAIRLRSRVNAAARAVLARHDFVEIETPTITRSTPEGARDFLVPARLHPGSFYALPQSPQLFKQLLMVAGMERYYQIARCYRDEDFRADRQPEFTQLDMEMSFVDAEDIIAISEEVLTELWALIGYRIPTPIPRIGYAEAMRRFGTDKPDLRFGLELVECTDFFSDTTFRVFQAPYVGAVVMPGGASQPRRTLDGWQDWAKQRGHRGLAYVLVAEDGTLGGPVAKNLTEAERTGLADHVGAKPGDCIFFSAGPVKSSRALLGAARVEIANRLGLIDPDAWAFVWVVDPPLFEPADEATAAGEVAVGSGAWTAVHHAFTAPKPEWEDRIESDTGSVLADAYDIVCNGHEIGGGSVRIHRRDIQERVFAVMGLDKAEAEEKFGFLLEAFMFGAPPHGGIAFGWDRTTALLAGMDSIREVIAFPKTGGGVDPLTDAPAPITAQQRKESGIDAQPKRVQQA", "test": "Assay for Asp RNA synthetase-1 from Mycobacterium tuberculosis", "assay_type": "functional", "parameters": "scale not given: direction of the effect not stated beside the values", "conditions": "30 µM"}, "[2]": {"target": "Shiga toxin 2 (Escherichia coli O157:H7) (UniProt P09385+P09386)", "test": "E. coli 0.157:H7 Shiga Toxin SOP - stx2 screening assay", "assay_type": "functional", "parameters": "scale not given: direction of the effect not stated beside the values", "conditions": "30 µM"}},
  "data": [
    {"smiles": "Cc1ncsc1-c1nnc(C2CCN(Cc3ccc(F)cc3)CC2)o1", "values": [
      {"measurement": "Percent Effect", "setting": "[1]", "result": 4.24, "unit": "%"},
      {"measurement": "Percent Effect", "setting": "[2]", "result": -43.6, "unit": "%"}
    ]},
    {"smiles": "Cc1occc1C(=O)N1CCC2(CC1)CC(c1cccnc1)C(=O)N2C", "note": "(configuration not stated)", "values": [
      {"measurement": "Percent Effect", "setting": "[1]", "result": -1.22, "unit": "%"},
      {"measurement": "Percent Effect", "setting": "[2]", "result": -20.1, "unit": "%"}
    ]},
    {"smiles": "CCn1cc(CN(C)S(=O)(=O)c2cc(Cl)ccc2Cl)cn1", "values": [
      {"measurement": "Percent Effect", "setting": "[1]", "result": -5.08, "unit": "%"},
      {"measurement": "Percent Effect", "setting": "[2]", "result": -51.4, "unit": "%"}
    ]},
    {"smiles": "CN(C)CC1CSCCCN1C(=O)c1ccc(C(C)(C)C)cc1", "note": "(configuration not stated)", "values": [
      {"measurement": "Percent Effect", "setting": "[1]", "result": -2.32, "unit": "%"},
      {"measurement": "Percent Effect", "setting": "[2]", "result": 10.3, "unit": "%"}
    ]},
    {"smiles": "NC(=O)CN1CCC(NC(=O)c2ccn(-c3cccc(F)c3)n2)CC1", "values": [
      {"measurement": "Percent Effect", "setting": "[1]", "result": 2.51, "unit": "%"},
      {"measurement": "Percent Effect", "setting": "[2]", "result": -20, "unit": "%"}
    ]},
    {"smiles": "O=C(c1cccc(F)c1)N1CCN2C[C@H](OCc3cccnc3)C[C@H]2C1", "values": [
      {"measurement": "Percent Effect", "setting": "[1]", "result": -1.22, "unit": "%"},
      {"measurement": "Percent Effect", "setting": "[2]", "result": -4.11, "unit": "%"}
    ]},
    {"smiles": "CN(Cc1cnn(C)c1)C(=O)NCc1nnc2n1CCC2", "values": [
      {"measurement": "Percent Effect", "setting": "[1]", "result": -10.2, "unit": "%"},
      {"measurement": "Percent Effect", "setting": "[2]", "result": 4.62, "unit": "%"}
    ]},
    {"smiles": "c1cnnc(N2CCCC2CNCc2nc(-c3ccsc3)no2)c1", "note": "(configuration not stated)", "values": [
      {"measurement": "Percent Effect", "setting": "[1]", "result": -0.433, "unit": "%"},
      {"measurement": "Percent Effect", "setting": "[2]", "result": -0.726, "unit": "%"}
    ]},
    {"smiles": "COCCc1noc(CNC2CCCN(c3cccnn3)C2)n1", "note": "(configuration not stated)", "values": [
      {"measurement": "Percent Effect", "setting": "[1]", "result": -0.981, "unit": "%"},
      {"measurement": "Percent Effect", "setting": "[2]", "result": -59, "unit": "%"}
    ]},
    {"smiles": "CNC(=O)CN1CCCC12CCN(C(=O)c1ccc(F)cc1)CC2", "values": [
      {"measurement": "Percent Effect", "setting": "[1]", "result": -5.42, "unit": "%"},
      {"measurement": "Percent Effect", "setting": "[2]", "result": -14.4, "unit": "%"}
    ]},
    {"smiles": "c1nc2c(c(-c3ccsc3)n1)CCN(Cc1ccoc1)CC2", "values": [
      {"measurement": "Percent Effect", "setting": "[1]", "result": 8.04, "unit": "%"},
      {"measurement": "Percent Effect", "setting": "[2]", "result": -46, "unit": "%"}
    ]},
    {"smiles": "CCOc1cccc2c1OCC(C(=O)NS(=O)(=O)c1ccc(Cl)cc1)=C2", "values": [
      {"measurement": "Percent Effect", "setting": "[1]", "result": 0.459, "unit": "%"},
      {"measurement": "Percent Effect", "setting": "[2]", "result": 17, "unit": "%"}
    ]},
    {"smiles": "Cn1cnc2c1CCN(Cc1nc(Cc3ccccc3)no1)C2", "values": [
      {"measurement": "Percent Effect", "setting": "[1]", "result": -1.94, "unit": "%"},
      {"measurement": "Percent Effect", "setting": "[2]", "result": 15.1, "unit": "%"}
    ]},
    {"smiles": "OC(COc1ccccc1)CN1CCc2c(ncn2C2CC2)C1", "note": "(configuration not stated)", "values": [
      {"measurement": "Percent Effect", "setting": "[1]", "result": -7.92, "unit": "%"},
      {"measurement": "Percent Effect", "setting": "[2]", "result": -25.6, "unit": "%"}
    ]},
    {"smiles": "COc1cccc(CN2CCCC(Nc3cccc(F)c3)C2)c1O", "note": "(configuration not stated)", "values": [
      {"measurement": "Percent Effect", "setting": "[1]", "result": -1.31, "unit": "%"},
      {"measurement": "Percent Effect", "setting": "[2]", "result": 11.2, "unit": "%"}
    ]},
    {"smiles": "CCc1nc(C2CCCN(C(=O)c3cccc4cn[nH]c34)C2)no1", "note": "(configuration not stated)", "values": [
      {"measurement": "Percent Effect", "setting": "[1]", "result": 4.75, "unit": "%"},
      {"measurement": "Percent Effect", "setting": "[2]", "result": 29.8, "unit": "%"}
    ]},
    {"smiles": "Cc1cccc(N2CC[C@@H]3CN(Cc4csc(C)n4)CCO[C@@H]3C2)n1", "values": [
      {"measurement": "Percent Effect", "setting": "[1]", "result": -1.08, "unit": "%"},
      {"measurement": "Percent Effect", "setting": "[2]", "result": -42.6, "unit": "%"}
    ]},
    {"smiles": "CC(=O)Nc1nc(CN2CCCC2Cn2cc(C)cn2)cs1", "note": "(configuration not stated)", "values": [
      {"measurement": "Percent Effect", "setting": "[1]", "result": -2.91, "unit": "%"},
      {"measurement": "Percent Effect", "setting": "[2]", "result": -25.9, "unit": "%"}
    ]},
    {"smiles": "CN(C)CCOCC1CN(CC2CCOCC2)Cc2nnn(C)c21", "note": "(configuration not stated)", "values": [
      {"measurement": "Percent Effect", "setting": "[1]", "result": -1.11, "unit": "%"},
      {"measurement": "Percent Effect", "setting": "[2]", "result": -12.4, "unit": "%"}
    ]},
    {"smiles": "CCOCCCC(=O)NCCC(=O)N1CCN(c2ccccn2)CC1", "values": [
      {"measurement": "Percent Effect", "setting": "[1]", "result": 0.809, "unit": "%"},
      {"measurement": "Percent Effect", "setting": "[2]", "result": -65.6, "unit": "%"}
    ]},
    {"smiles": "Cc1nc(-c2ccsc2)ccc1C(=O)O", "values": [
      {"measurement": "Percent Effect", "setting": "[1]", "result": -0.501, "unit": "%"},
      {"measurement": "Percent Effect", "setting": "[2]", "result": -2.78, "unit": "%"}
    ]},
    {"smiles": "O=C(COCC1CC1)N1CCCC(n2cccn2)C1", "note": "(configuration not stated)", "values": [
      {"measurement": "Percent Effect", "setting": "[1]", "result": 4.67, "unit": "%"},
      {"measurement": "Percent Effect", "setting": "[2]", "result": -15.2, "unit": "%"}
    ]},
    {"smiles": "CN(Cc1ccco1)Cc1cncc2c1CCN(c1ncccn1)C2", "values": [
      {"measurement": "Percent Effect", "setting": "[1]", "result": 0.874, "unit": "%"},
      {"measurement": "Percent Effect", "setting": "[2]", "result": -26.7, "unit": "%"}
    ]},
    {"smiles": "CS(=O)(=O)NCC1CCCN(Cc2ccc(F)c3cccnc23)C1", "note": "(configuration not stated)", "values": [
      {"measurement": "Percent Effect", "setting": "[1]", "result": 5.29, "unit": "%"},
      {"measurement": "Percent Effect", "setting": "[2]", "result": -44.4, "unit": "%"}
    ]},
    {"smiles": "O=C1COC2(CCN(C(=O)c3ccco3)CC2)CN1Cc1cccnc1", "values": [
      {"measurement": "Percent Effect", "setting": "[1]", "result": -2.62, "unit": "%"},
      {"measurement": "Percent Effect", "setting": "[2]", "result": -14.9, "unit": "%"}
    ]},
    {"smiles": "Cc1cc(=O)n(CC(=O)NCC2CCCO2)c(-c2ccc(F)cc2)n1", "note": "(configuration not stated)", "values": [
      {"measurement": "Percent Effect", "setting": "[1]", "result": 5.94, "unit": "%"},
      {"measurement": "Percent Effect", "setting": "[2]", "result": -51.4, "unit": "%"}
    ]}
  ]
}
